Reference: PubChem BioAssay AID1159580 (chemical genetic matrix, 2015)
The whole screen tested about 5,500 compounds, of which about 2,000 (36%) were called active. About 18% were inconclusive and are not listed. The list shows a part of the results. Unmarked numbers belong to inactive results. Rule as the data show it: active = normalized growth mostly below about 0.91 (no sharp cut-off); inconclusive = no clear call, values can overlap the other calls; inactive = mostly above about 0.92.

Experiment: chemical genetic growth profiling, strain panel (AID 1159580);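 also: tested at 20 µM; growth read once vehicle control cultures reached saturation at 30 °C; 1 = growth at the plate median or of vehicle wells; lower values mean less growth of the strain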
Conditions: growth OD

Compound: COC(=O)NC(=S)Nc1ccccc1NC(=S)NC(=O)OC
- normalized growth (S. cerevisiae deletion strains, locus YJR075W, strain HOC1, hits give low values): 1.01
- normalized growth (S. cerevisiae deletion strains, locus YKL009W, strain mrt4, hits give low values): 0.995
- normalized growth (S. cerevisiae deletion strains, locus YKL068W, hits give low values): 0.996
- normalized growth (S. cerevisiae deletion strains, locus YKL085W, strain MDH1 (second series), hits give low values): 1
- normalized growth (S. cerevisiae deletion strains, locus YKL085W, strain MDH1, hits give low values): 1
- normalized growth (S. cerevisiae deletion strains, locus YKL160W, strain elf1, hits give low values): 0.952
- normalized growth (S. cerevisiae deletion strains, locus YKL190W, strain CNB1, hits give low values): 1.01
- normalized growth (S. cerevisiae deletion strains, locus YKR001C, strain vps1, hits give low values): 0.991
- normalized growth (S. cerevisiae deletion strains, locus YKR026C, strain gcn3, hits give low values): 0.974
- normalized growth (S. cerevisiae deletion strains, locus YKR091W, strain srl3, hits give low values): 0.97
- normalized growth (S. cerevisiae deletion strains, locus YLL001W, strain dnm1, hits give low values): 0.972
- normalized growth (S. cerevisiae deletion strains, locus YLL026W, hits give low values): 0.981
- normalized growth (S. cerevisiae deletion strains, locus YLL041C, strain sdh2, hits give low values): 0.978
- normalized growth (S. cerevisiae deletion strains, locus YLR027C, strain aat2, hits give low values): 0.975
- normalized growth (S. cerevisiae deletion strains, locus YLR039C, strain RIC1, hits give low values): 1.02
- normalized growth (S. cerevisiae deletion strains, locus YLR058C, strain SHM2, hits give low values): 1
- normalized growth (S. cerevisiae deletion strains, locus YLR102C, strain apc9, hits give low values): 1.01
- normalized growth (S. cerevisiae deletion strains, locus YLR113W, strain HOG1, hits give low values): 0.983
- normalized growth (S. cerevisiae deletion strains, locus YLR221C, strain rsa3, hits give low values): 0.974
- normalized growth (S. cerevisiae deletion strains, locus YLR258W, strain gsy2, hits give low values): 0.985
- normalized growth (S. cerevisiae deletion strains, locus YLR262C, strain YPT6 (second series), hits give low values): 0.987
- normalized growth (S. cerevisiae deletion strains, locus YLR262C, strain YPT6, hits give low values): 0.989
- normalized growth (S. cerevisiae deletion strains, locus YLR268W, strain sec22, hits give low values): 1.07
- normalized growth (S. cerevisiae deletion strains, locus YLR320W, strain mms22, hits give low values): 0.856 (active)
- normalized growth (S. cerevisiae deletion strains, locus YLR330W, strain CHS5, hits give low values): 1
- normalized growth (S. cerevisiae deletion strains, locus YLR342W, strain FKS1 (second series), hits give low values): 0.988
- normalized growth (S. cerevisiae deletion strains, locus YLR342W, strain FKS1, hits give low values): 0.97
- normalized growth (S. cerevisiae deletion strains, locus YLR357W, strain rsc2, hits give low values): 0.92
- normalized growth (S. cerevisiae deletion strains, locus YLR370C, strain arc18, hits give low values): 0.98
- normalized growth (S. cerevisiae deletion strains, locus YLR371W, strain rom2, hits give low values): 1.02
- normalized growth (S. cerevisiae deletion strains, locus YLR384C, strain iki3, hits give low values): 0.964
- normalized growth (S. cerevisiae deletion strains, locus YLR418C, strain cdc73, hits give low values): 0.972
- normalized growth (S. cerevisiae deletion strains, locus YML016C, strain PPZ1, hits give low values): 1
- normalized growth (S. cerevisiae deletion strains, locus YML032C, strain rad52, hits give low values): 1.05
- normalized growth (S. cerevisiae deletion strains, locus YML120C, strain ndi1, hits give low values): 0.97
- normalized growth (S. cerevisiae deletion strains, locus YML124C, strain tub3, hits give low values): 1
- normalized growth (S. cerevisiae deletion strains, locus YMR058W, strain fet3, hits give low values): 0.957
- normalized growth (S. cerevisiae deletion strains, locus YMR078C, strain ctf18, hits give low values): 1.02
- normalized growth (S. cerevisiae deletion strains, locus YMR125W, strain sto1, hits give low values): 0.974
- normalized growth (S. cerevisiae deletion strains, locus YMR129W, hits give low values): 0.98
- normalized growth (S. cerevisiae deletion strains, locus YMR205C, strain PFK2, hits give low values): 0.97
- normalized growth (S. cerevisiae deletion strains, locus YMR223W, strain ubp8, hits give low values): 0.978
- normalized growth (S. cerevisiae deletion strains, locus YMR231W, strain pep5, hits give low values): 0.993
- normalized growth (S. cerevisiae deletion strains, locus YMR263W, strain SAP30, hits give low values): 1.02
- normalized growth (S. cerevisiae deletion strains, locus YMR307W, strain GAS1, hits give low values): 0.983
- normalized growth (S. cerevisiae deletion strains, locus YNL067W, strain RPL9B, hits give low values): 1.02
- normalized growth (S. cerevisiae deletion strains, locus YNL071W, strain lat1, hits give low values): 0.772 (active)
- normalized growth (S. cerevisiae deletion strains, locus YNL128W, strain TEP1, hits give low values): 1.01
- normalized growth (S. cerevisiae deletion strains, locus YNL153C, strain GIM3, hits give low values): 0.99
- normalized growth (S. cerevisiae deletion strains, locus YNL183C, strain NPR1, hits give low values): 0.902
- normalized growth (S. cerevisiae deletion strains, locus YNL209W, strain ssb2, hits give low values): 1.01
- normalized growth (S. cerevisiae deletion strains, locus YNL233W, strain BNI4, hits give low values): 1.03
- normalized growth (S. cerevisiae deletion strains, locus YNL248C, strain rpa49, hits give low values): 0.93
- normalized growth (S. cerevisiae deletion strains, locus YNL250W, strain rad50, hits give low values): 0.989
- normalized growth (S. cerevisiae deletion strains, locus YNL271C, strain bni1, hits give low values): 1.01
- normalized growth (S. cerevisiae deletion strains, locus YNL298W, strain CLA4, hits give low values): 0.978
- normalized growth (S. cerevisiae deletion strains, locus YNL307C, strain MCK1, hits give low values): 0.986
- normalized growth (S. cerevisiae deletion strains, locus YNL322C, strain KRE1 (second series), hits give low values): 0.985
- normalized growth (S. cerevisiae deletion strains, locus YNL322C, strain KRE1, hits give low values): 0.998
- normalized growth (S. cerevisiae deletion strains, locus YNR049C, strain mso1, hits give low values): 0.99
- normalized growth (S. cerevisiae deletion strains, locus YNR052C, strain pop2, hits give low values): 1.01
- normalized growth (S. cerevisiae deletion strains, locus YOL006C, strain TOP1, hits give low values): 1.09
- normalized growth (S. cerevisiae deletion strains, locus YOL012C, strain htz1): 1.25
- normalized growth (S. cerevisiae deletion strains, locus YOL147C, strain pex11, hits give low values): 1.01
- normalized growth (S. cerevisiae deletion strains, locus YOR001W, strain rrp6, hits give low values): 0.986
- normalized growth (S. cerevisiae deletion strains, locus YOR061W, strain CKA2, hits give low values): 1.01
- normalized growth (S. cerevisiae deletion strains, locus YOR069W, strain VPS5, hits give low values): 1.01
- normalized growth (S. cerevisiae deletion strains, locus YOR070C, strain gyp1, hits give low values): 0.985
- normalized growth (S. cerevisiae deletion strains, locus YOR080W, strain dia2, hits give low values): 1.01
- normalized growth (S. cerevisiae deletion strains, locus YOR083W, strain WHI5, hits give low values): 0.97
- normalized growth (S. cerevisiae deletion strains, locus YOR106W, strain vam3, hits give low values): 0.887
- normalized growth (S. cerevisiae deletion strains, locus YOR136W, strain idh2, hits give low values): 0.999
- normalized growth (S. cerevisiae deletion strains, locus YOR144C, strain elg1, hits give low values): 1.01
- normalized growth (S. cerevisiae deletion strains, locus YOR184W, strain ser1, hits give low values): 1.01
- normalized growth (S. cerevisiae deletion strains, locus YOR231W, strain MKK1, hits give low values): 0.986
- normalized growth (S. cerevisiae deletion strains, locus YOR265W, strain rbl2, hits give low values): 1
- normalized growth (S. cerevisiae deletion strains, locus YOR270C, strain vph1, hits give low values): 0.858
- normalized growth (S. cerevisiae deletion strains, locus YOR290C, strain snf2, hits give low values): 0.959
- normalized growth (S. cerevisiae deletion strains, locus YOR316C, strain cot1, hits give low values): 1.01
- normalized growth (S. cerevisiae deletion strains, locus YPL051W, strain arl3, hits give low values): 0.957
- normalized growth (S. cerevisiae deletion strains, locus YPL055C, strain LGE1, hits give low values): 0.98
- normalized growth (S. cerevisiae deletion strains, locus YPL078C, strain atp4, hits give low values): 0.989
- normalized growth (S. cerevisiae deletion strains, locus YPL106C, strain sse1, hits give low values): 0.998
- normalized growth (S. cerevisiae deletion strains, locus YPL240C, strain hsp82, hits give low values): 1
- normalized growth (S. cerevisiae deletion strains, locus YPL241C, strain CIN2, hits give low values): 1.01
- normalized growth (S. cerevisiae deletion strains, locus YPL256C, strain CLN2, hits give low values): 1.01
- normalized growth (S. cerevisiae deletion strains, locus YPR119W, strain clb2, hits give low values): 1.02
- normalized growth (S. cerevisiae deletion strains, locus YPR141C, strain kar3, hits give low values): 0.994
- normalized growth (S. cerevisiae deletion strains, locus YPR163C, strain tif3, hits give low values): 1.03
- normalized growth (S. cerevisiae deletion strains, locus YPR167C, strain met16, hits give low values): 1.01
- normalized growth (S. cerevisiae deletion strains, strain wtn01, hits give low values): 1.02
- normalized growth (S. cerevisiae strains, strain wild type, hits give low values): 0.996
